Only some compounds are listed: those with a hit (about 3.6% of all), similar ones and a draw of the others.
PHOSPHO1 block: PubChem AID 1565; Phosphoethanolamine/phosphocholine phosphatase (Homo sapiens), Q8TCT1; recombinant PHOSPHO1, absorbance phosphatase assay; inhibition, % at 13.3 µM; 290,000 compounds, 1.1% hits; in the data active means inhibition above about 60%
esBAF inh: Bmi1 luciferase reporter increase in mESCs, primary screen, esBAF inhibitor project, mouse ES cells, Bmi1 luciferase knock-in, single point | 24 h; 100% = twice the neutral-well signal | 350,000 compounds, 2% hits | AID 602393, 2012 | reporter increase, % at 12.5 µM; in the data active means activation above about 40%;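 further: a rise in the Bmi1 reporter signal indicates esBAF inhibition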
APOBEC3A inh: APOBEC3A ssDNA deaminase inhibitors, primary screen, selectivity assay for APOBEC3G inhibitor project, biochemical, FAM/TAMRA oligo cleavage fluorescence; DNA dC->dU-editing enzyme APOBEC-3A (Homo sapiens), P31941; recombinant A3A, FAM/TAMRA ssDNA deamination fluorescence; inhibition, % at 20 µM; 330,000 compounds, 0.41% hits;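 active means at least 40% inhibition at 20 µM here, with at most 30% in a related deaminase screen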
Target sequence (P31941 whole entry, looked up): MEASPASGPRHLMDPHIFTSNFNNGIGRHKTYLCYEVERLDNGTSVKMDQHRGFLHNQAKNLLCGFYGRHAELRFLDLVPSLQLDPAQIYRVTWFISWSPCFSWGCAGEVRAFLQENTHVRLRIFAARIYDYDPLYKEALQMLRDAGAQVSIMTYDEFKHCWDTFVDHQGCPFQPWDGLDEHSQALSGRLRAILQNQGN
MITF act: activators of MITF-driven TRPM1 promoter reporter, primary screen, cell-based, SK-MEL-5, luciferase, single point; activation, % at 12.5 µM; 300,000 compounds, 0.75% hits; SK-MEL-5 TRPM1-promoter luciferase, 24 h; % of positive control, neutral wells = 0;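 active means mean activation of at least 80% with every replicate also reaching 80%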
APOBEC3G inh: APOBEC3G DNA deaminase inhibitors, primary screen, biochemical, fluorescence, single-stranded DNA substrate, uHTS | DNA dC->dU-editing enzyme APOBEC-3G (Homo sapiens), Q9HC16 | recombinant A3G, ssDNA deamination FAM/TAMRA fluorescence | inhibition, % at 20 µM | 330,000 compounds, 0.28% hits;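 active means inhibition of at least 40% at 20 µM, with no more than 30% in the related APOBEC3A deaminase screen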
Target sequence (Q9HC16 whole entry, looked up): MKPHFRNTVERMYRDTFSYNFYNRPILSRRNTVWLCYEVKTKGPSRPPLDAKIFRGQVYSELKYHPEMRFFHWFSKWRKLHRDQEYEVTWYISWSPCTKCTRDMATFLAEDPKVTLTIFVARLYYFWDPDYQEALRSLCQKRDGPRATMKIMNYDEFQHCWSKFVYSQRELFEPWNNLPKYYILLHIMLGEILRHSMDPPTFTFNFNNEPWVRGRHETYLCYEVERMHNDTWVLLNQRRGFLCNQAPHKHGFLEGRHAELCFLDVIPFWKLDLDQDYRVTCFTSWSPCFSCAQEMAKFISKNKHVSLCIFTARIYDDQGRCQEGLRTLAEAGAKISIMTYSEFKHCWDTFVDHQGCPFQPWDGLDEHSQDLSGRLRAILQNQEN
Wnt bcat act: Wnt/beta-catenin pathway activators, primary screen, cell-based, plate reader, single point; Wnt/beta-catenin reporter cell assay, activator; activation, % at 9.35 µM; 300,000 compounds, 1.2% hits; AID 743398, 2014; in the data active means activation above about 30%, passing the limit was not always enough
Ring1 derepress: Ring1 mRNA increase in mouse ESCs, confirmation, esBAF inhibitor project, cell-based, mouse ESC, RT-qPCR, cherry-pick; shares compounds with esBAF inh; mouse ESC E14, Ring1 mRNA RT-qPCR fold change; fold change at 33 µM; 550 tested, under 10 active; AID 743176, 2013;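 active means Ring1 gene expression raised more than 2-fold over untreated cells in both replicates at either tested dose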;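 further: Ring1 transcript normalised to actin housekeeping signal by TaqMan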
esBAF Fgf4 qPCR: Fgf4 mRNA decrease in mouse ESCs, confirmation, esBAF inhibitor project, cell-based, mouse ESC, RT-qPCR, cherry-pick; 550 compounds, 4% hits; shares compounds with esBAF inh; mouse ESC E14, Fgf4 mRNA qPCR fold change; active compounds read low; AID 743177, 2013; Fgf4 expression fold change at 33 µM;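 active means Fgf4 expression under 0.8 fold of control in both repeat measurements at one or both tested doses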;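 further: Fgf4 transcript normalised to actin in duplex TaqMan qPCR; cells exposed to compound for 24 h before lysis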
esBAF Bmi1 qPCR: esBAF inhibition via Bmi1 de-repression, confirmation, cell-based, RT-qPCR, mouse ESC, single point, cherry-pick; AID 743180, 2013; shares compounds with esBAF inh; fold change at 33 µM; 550 tested, under 10 active; mouse ESE14 ES cells, Bmi1 mRNA qPCR fold; active compounds read high;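 active means Bmi1 expression fold change above 6 at either tested concentration, seen in replicate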;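 further: higher fold means more Bmi1 de-repression and stronger esBAF inhibition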
A549 tox SP: A549 cell cytotoxicity, cytotoxicity control, plate reader, single point, cherry-pick. shares compounds with esBAF inh. cell viability change % (negative = cytotoxic), % at 25 µM, hits read low. 550 tested, under 10 active; call rule not given here
HepG2 tox SP: HepG2 cell cytotoxicity, cytotoxicity control, plate reader, single point, cherry-pick | shares compounds with esBAF inh | active compounds read low | activity change, negative = inhibition, % at 25 µM | 550 compounds, 4% hits; in the data active means activity change below about -50%
HEK293 tox SP: HEK293 cell cytotoxicity, cytotoxicity control, plate reader, single point, cherry-pick; AID 743190, 2013; shares compounds with esBAF inh; 550 compounds, 3% hits; activity change, negative = inhibition, % at 25 µM, hits read low; in the data active means activity change below about -38%, passing the limit was not always enough
Numbers stand for hits; – = inactive; ? = inconclusive; · = no result given.

SMILES	PHOSPHO1 block	esBAF inh	APOBEC3A inh	MITF act	APOBEC3G inh	Wnt bcat act	Ring1 derepress	esBAF Fgf4 qPCR	esBAF Bmi1 qPCR	A549 tox SP	HepG2 tox SP	HEK293 tox SP
CCCNC(=O)N(C)C[C@H]1Oc2ncc(C#CC3(O)CCCC3)cc2C(=O)N([C@H](C)CO)C[C@H]1C	·	–	·	·	·	·	·	·	·	·	·	·
C[C@@H]1CN([C@@H](C)CO)C(=O)c2cc(NS(=O)(=O)c3cn(C)cn3)ccc2O[C@@H](C)CCCCO[C@@H]1CN(C)S(=O)(=O)c1cn(C)cn1	·	–	·	·	·	·	·	·	·	·	·	·
Cc1cccc(-c2noc(Cc3ccc(Cl)cc3)n2)c1	–	87.3	–	–	–	–	–	?	–	–	–	–
CNc1cncc(-c2cccc(OC)c2F)n1	·	63.3	·	·	·	–	–	?	–	–	–	–
CC1CCCC(C)N1C(=O)COC(=O)c1cccs1 (stereo not drawn)	·	–	–	–	–	–	·	·	·	·	·	·
CC(C)CC#Cc1ccc2c(c1)O[C@@H](CN(C)C(=O)Cc1ccccc1)[C@@H](C)CN([C@@H](C)CO)S2(=O)=O	·	–	·	·	·	·	·	·	·	·	·	·
COc1ccc(S(=O)(=O)N(C)C[C@@H]2Oc3c(NS(=O)(=O)c4cn(C)cn4)cccc3C(=O)N([C@H](C)CO)C[C@H]2C)cc1	·	–	·	·	·	·	·	·	·	·	·	·
N/C(=N\OC(=O)c1cc(Cl)ccc1Cl)c1ccncc1	–	·	–	–	–	–	·	·	·	·	·	·
COc1ccc(Cc2nc(-c3cccc(C)c3)no2)cc1	–	57.5	–	–	–	–	–	–	–	–	–	–
CC1CCCN(C(=O)CNC(=O)c2sc3ccccc3c2Cl)C1 (stereo not drawn)	·	82	–	126	–	–	–	–	–	–	–	–
COc1ccc(-c2noc(CCCC(=O)N3CCN(c4cc(C)ccc4C)CC3)n2)cc1	·	62	–	–	–	–	–	–	–	–	–	–
O=C(Nc1ccc(F)cc1F)NC1CCCCCCC1	61.0	63.1	–	–	–	–	–	–	–	–	-50.9	–
COc1ccc(-c2csc(C(O)c3ccccc3)n2)cc1 (stereo not drawn)	·	92.3	·	·	·	–	–	?	–	–	–	–
O=C(Nc1cccc(O)c1)c1ccc(Br)cc1	–	57	–	–	–	·	–	–	–	–	–	–
COc1ccccc1CCC(=O)Nc1nc2ccccc2[nH]1	–	61	–	–	–	31	–	0.38	6.9	–	–	–
C[C@@H]1CN([C@H](C)CO)C(=O)c2cc(C3=CCCCC3)cnc2O[C@@H]1CN(C)Cc1ccc(C(=O)O)cc1	·	–	·	·	·	·	·	·	·	·	·	·
OC(c1ccccc1)c1nc(/C=C/c2ccccc2)cs1 (stereo not drawn)	·	59.2	·	·	·	–	–	?	–	–	–	–
O=C(Nc1ccc(-c2ccccc2)cc1)[C@H]1[C@H](CO)[C@H]2Cn3c(cccc3=O)[C@H]2N1CC1CCCCC1	·	–	·	·	·	·	·	·	·	·	·	·
Cc1nnc(NC(=O)CSc2nnc(NC(=O)C(C)(C)C)s2)s1	–	–	–	–	–	–	·	·	·	·	·	·
COc1cccc(CN2CCNC(=O)C2CC(=O)N(C)CC2CCOCC2)c1OC (stereo not drawn)	–	–	–	–	–	–	·	·	·	·	·	·
CC(C)NC(=O)N(C)C[C@@H]1Oc2c(NC(=O)NC3CCCCC3)cccc2C(=O)N([C@H](C)CO)C[C@@H]1C	·	–	·	·	·	·	·	·	·	·	·	·
NC(N)=N/N=C/c1ccccc1	–	·	–	–	–	–	·	·	·	·	·	·
CO[C@H]1CN(C)C(=O)c2ccc(NC(=O)Cc3ccccc3)cc2OC[C@@H](C)N(CC2CC2)C[C@@H]1C	·	–	·	·	·	·	·	·	·	·	·	·
O=c1[nH][nH]c(C(F)(F)F)c1C=Nc1ccccc1Cl	–	–	–	–	–	·	·	·	·	·	·	·

Assay outcomes (PubChem BioAssay)
